# esBAF inh: blocks esBAF chromatin remodeling in mouse ES cells; Bmi1-luciferase knock-in reporter, 24 h; 100% = twice the neutral-well signal; reporter increase, % at 12.5 µM; 350,000 compounds, 2% hits; AID 602393; in the data active = activation above about 40%; inconclusive = no clear call, values can overlap the other calls;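 also: 0% = median of the plate's neutral control wells and 100% = double that signal; a rise in the Bmi1 reporter signal indicates esBAF inhibition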
# Wnt bcat act: Wnt/beta-catenin pathway activation; Wnt/beta-catenin reporter cell assay, activator, plate reader; AID 743398; 300,000 compounds, 1.2% hits; activation, % at 9.35 µM; in the data active = activation above about 30%, passing the limit was not always enough; inconclusive = no clear call, values can overlap the other calls;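 also: 0% = neutral control wells and 100% = positive control wells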
# FXN GAA850 act: increases GAA850 frataxin promoter reporter activity; activation, % at 6 µM; 360,000 compounds, 0.56% hits; AID 540364; HEK293 lucGAA850 FXN promoter luciferase reporter, 24 h; percent of 10 µM SAHA response;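 active = activation above the average of all compounds screened plus 3 SD, cutoff fixed separately per campaign, cut at about 7.5% in these data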;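 also: 0% = DMSO wells and 100% = 10 µM SAHA wells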
# MITF TRPM1 HTS: MITF TRPM1 promoter activation in melanoma cells | SK-MEL-5 TRPM1-promoter luciferase, 24 h; % of positive control, neutral wells = 0 | activation, % at 12.5 µM | 300,000 compounds, 0.75% hits | AID 588334;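 active = mean activation of at least 80% with every replicate also reaching 80%; inconclusive = mean reaches 80% but some replicate falls short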;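 also: 0% = neutral control wells and 100% = parthenolide positive control wells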
# An asterisk follows results filed as active; ? = inconclusive; . = not tested or not shown. This is a sample that favours compounds with a hit; in the whole collection about 2.8% have one here.
SMILES,esBAF inh,Wnt bcat act,FXN GAA850 act,MITF TRPM1 HTS
O=C(Nc1ccc2c(c1)OCCO2)C1C(c2ccccc2)=Nc2ccccc2N1C(=O)c1cccnc1 (centres undefined),.,50.0*,.,.
Cn1nccc1-c1ccc(C(=O)NCc2ccc(Cl)cc2)c2occc12,80.3*,.,2.2,.
Cc1occc1-c1nnc(SCC(=O)Nc2ccccc2)n1Cc1ccccc1,45.5*,.,-1.7,4.9
N#Cc1ccccc1N/C=C/C(=O)c1ccc(Cl)cc1,-7.6,48.2*,2.6,.
FC(F)Oc1ccc(N=C2SCC3CCCCN23)cc1 (centres undefined),75.2*,25.9,4.2,94.3*
Cc1ccc(NC(=O)c2ccc3c(c2)CCN3S(C)(=O)=O)cc1,65.8*,45.0*,1.2,.
CC(=O)Nc1ccc(NC(=O)c2cc(=O)c3ccccc3o2)cc1,-1.1,3.3,-0.2,30.0
COc1ccccc1C(=O)Nc1ccccc1C(=O)NC1CCCCC1,0.8,-3.8,1.5,-11.3
COc1cccc(/C=N/Nc2ccccc2C(=O)O)c1O,4.0,34.9*,4.0,26.4
COc1ccc(NC(=S)Nc2ncccc2C)cc1OC,.,15.1,6.0,64.4
O=C(O)/C=C/c1ccc(Oc2ncccn2)cc1,0.0,-1.6,1.4,.
CCC(=O)Nc1ccc2c(c1)C(=O)N(C)C[C@H](OC)[C@@H](C)CN(Cc1ccccn1)[C@H](C)CO2,-6.8,.,.,.
O=C(O)CC1=C(O)C(=O)N(c2ccccc2)C1c1ccccc1 (centres undefined),3.2,1.5,0.3,-5.1
Cc1sc2ncnc(Nc3ccc(O)cc3)c2c1C,3.1,37.9*,3.8,3.6
Cc1ccc(NC(=O)CSc2nccn2Cc2ccco2)c(C)c1,-41.0,36.9*,3.2,20.1
COc1ccccc1CNC(=O)C[C@H]1C[C@@H]2c3cc(N(C)C)ccc3O[C@@H]2[C@H](CO)O1,5.6,.,.,.
C[C@H]1CN([C@@H](C)CO)C(=O)Cc2cc(NC(=O)C3CCCCC3)ccc2O[C@H]1CN(C)CC1CC1,4.0,.,.,.
Cc1cc(N2CCCCC2)nc2ccc(NC(=O)CCC(=O)NCCC(C)C)cc12,74.2*,43.3*,4.9,.
CS(=O)(=O)N(CC(=O)Nc1ccc(CC#N)cc1)c1ccc(C23CC4CC(CC(C4)C2)C3)cc1,28.4,0.4,10.8*,7.6
CC(=O)c1ccc2noc(-c3ccc(C)cc3)c2c1,.,-0.4,2.2,11.3
Cc1ccc(-c2cc3nc(C)cc(C)n3n2)cc1,59.9*,15.5,5.0,16.0
COc1ccccc1CNC(=O)C1CCCN(c2cnccn2)C1 (centres undefined),-9.6,-0.3,1.4,25.4
C[C@@H]1CN([C@@H](C)CO)C(=O)c2cc(NC(=O)Nc3ccccc3)ccc2O[C@H]1CN(C)S(=O)(=O)c1ccc(Cl)cc1,-4.8,.,.,.
O=C(COC(=O)c1ccc[nH]c1=O)NCCc1ccc(Cl)cc1Cl,.,49.7*,3.5,4.3
CN1CCN(C(=O)C2CCC(=O)N(CCc3cccc(F)c3)C2)CC1 (centres undefined),.,-1.8,1.9,-15.1
SMILES,esBAF inh,Wnt bcat act,FXN GAA850 act,MITF TRPM1 HTS
C[C@H]1CN([C@@H](C)CO)C(=O)c2cc(NS(=O)(=O)c3cccs3)ccc2O[C@@H]1CN(C)S(=O)(=O)c1cccs1,0.0,.,.,.
CC1CCCN(CCOc2ccc3ccccc3c2Br)C1 (centres undefined),.,-1.2,1.8,95.9*
CO[C@H]1CC[C@H]2CCOc3ccc(C#N)cc3C(=O)N(C)C[C@H](OC)[C@@H](C)C(=O)N(C)C[C@H]1O2,1.2,.,.,.
C[C@@H]1CN([C@H](C)CO)C(=O)c2cccc(NC(=O)C3CCCCC3)c2O[C@@H]1CN(C)CC1CC1,1.0,.,.,.
COc1ccc(-c2noc(Cc3cccs3)n2)cc1,54.6*,16.5,3.8,118.6*
O=C(Nc1cccc(Cl)c1)c1csc(COCCO)n1,47.3*,24.6,2.9,.
CC(C)c1ccc(-n2nc3ccc(N)cc3n2)cc1,-45.0,37.5*,1.3,-16.8
c1ccc(-c2cc(N3CCCCCC3)n[nH]2)cc1,57.7*,.,2.0,2.4
Cc1cc(C)nc(N/N=C/c2cc3c(cc2[N+](=O)[O-])OCO3)n1,.,55.6*,2.0,-10.1
Cc1cccc(Oc2coc3cc(OC(=O)c4cc5ccccc5oc4=O)ccc3c2=O)c1,53.6*,.,0.5,42.0
Clc1ccc(Sc2cnc3ccccc3n2)cc1,44.7*,11.1,4.8,?
COc1cccc(N2CCN(c3cnc4ccccc4n3)CC2)c1,.,7.7,5.4,49.9
N/C(=N\OC(=O)c1ccccc1)c1cccnc1,56.3*,51.2*,3.3,16.7
N/C(=N\OC(=O)c1ccccc1)c1ccn[nH]1,24.7,48.5*,3.5,19.5
O=C(C[C@@H]1C[C@@H]2c3cc(NC(=O)c4ccc5c(c4)OCO5)ccc3O[C@@H]2[C@H](CO)O1)NCc1cc(F)ccc1F,6.2,.,.,.
O=C(N[C@@H]1CC[C@H](CC(=O)N2CCN(c3ccccc3)CC2)O[C@@H]1CO)c1ccccc1,2.6,.,.,.
CO[C@H]1CN(C)C(=O)c2cc(NC(=O)c3cccc(F)c3)ccc2OC[C@H](C)N(C(C)=O)C[C@@H]1C,1.4,.,.,.
Cc1ccc(-c2nn(-c3ccccc3)cc2CO)cc1,90.1*,13.9,7.2,69.2
COc1ccc(S(=O)(=O)Nc2ccc3c(c2)C(=O)N([C@@H](C)CO)C[C@H](C)[C@@H](CN(C)C(=O)CCC(F)(F)F)OCCCC[C@H](C)O3)cc1,8.2,.,.,.
O=C(O)CCc1ccc(-c2ccc(Br)cc2)n1-c1cccc(O)c1,72.6*,17.3,1.1,-24.9
CO[C@H]1CN(C)C(=O)c2ccc(NC(=O)C3CCC3)cc2OC[C@@H](C)N(Cc2cccnc2)C[C@H]1C,-1.0,.,.,.
O=C(c1ccccc1)c1cnc(Nc2ccccc2Cl)s1,55.4*,.,6.6,97.7*
O=C(Cc1ccccc1[N+](=O)[O-])NCc1ccccc1Cl,27.9,2.0,1.0,50.9
C[C@H]1CN([C@@H](C)CO)C(=O)c2cc(-c3cccc(C#N)c3)cnc2O[C@@H]1CN(C)Cc1cncnc1,-0.6,.,.,.
Cc1cnc(Nc2nc3ccccc3o2)nc1C(=O)Nc1cccc(C(F)(F)F)c1,-1.3,6.6,-0.2,3.2
SMILES,esBAF inh,Wnt bcat act,FXN GAA850 act,MITF TRPM1 HTS
NC(=O)c1ccccc1N/C=C/C(=O)c1ccc(F)cc1,31.0,53.6*,3.9,47.7
O=C(Nc1cccc(O)c1)c1cc(-c2cccs2)on1,81.4*,9.9,-0.9,88.0*
COc1cc(OC)c(C2=Nc3ccc(Br)cc3C(c3ccccc3)N2CC(=O)NN)cc1OC (centres undefined),.,36.6*,0.2,2.7
CCC(=O)N(C)C[C@H]1Oc2cc(C#CC3(O)CCCC3)ccc2S(=O)(=O)N([C@@H](C)CO)C[C@H]1C,-2.4,.,.,.
O=C(Nc1ccccc1)C1=C(N2CCOCC2)/C(=C/c2cccnc2)CC1,41.8*,1.4,-1.6,40.5
O=C(O)c1ccccc1SCc1cn2ccccc2n1,.,-1.8,3.1,-3.8
COCC(=O)Nc1ccc2c(c1)C(=O)N(C)C[C@H](OC)[C@H](C)CN(Cc1cccc(F)c1)[C@H](C)CO2,-2.1,.,.,.
Cc1ccc(NC(=O)Nc2nnc(-c3ccccc3F)s2)cc1,.,32.6*,1.4,47.9
Cc1ccc(/C=N/Nc2nc3ccccc3[nH]2)s1,.,156.4*,4.9,40.0
Cc1ccc(NC(=S)NC(=O)C2CCCC2)cc1C,.,27.5,4.5,114.3*
Fc1ccc(/C=N/Nc2nc3ccccc3[nH]2)cc1F,.,6.9,3.5,70.2
Cc1cs/c(=N/C(=S)Nc2ccccc2)n1C,.,5.3,4.6,102.0*
C[C@@H]1CN([C@@H](C)CO)C(=O)c2cc(C3=CCCC3)cnc2O[C@@H]1CN(C)C(=O)c1ccc2c(c1)OCO2,1.0,.,.,.
Cc1ccccc1/C=N/Nc1nc2ccccc2[nH]1,.,8.4,6.2,34.5

# Assay outcomes deposited in PubChem BioAssay by several laboratories.
